Experimental data reported in PubChem BioAssay AID916 (National Center for Advancing Translational Sciences (NCATS), 2007).
Records with an inconclusive call do not appear. Values without a mark were called inactive. The source made the active and inactive calls. The call rests on the fitted dose curve; in most records, active means well fitted activation curve with a large enough effect in the signal ratio, with a control signal flat (not every such curve was filed as active); inconclusive means small, poorly fitted or top-dose-only effect, or a change in a side signal; inactive means flat fitted curve, though single readings scatter; the % refers to the signal ratio.

test: Confirmation Concentration-Response Assay for Cell signaling CRE-BLA (Fsk stim); details: CHO CRE-bla reporter (cAMP response element driving beta-lactamase), NKH477 EC10 stim, FRET ratio; series mostly up to 38.3 µM; activation: at the top concentration
Source text: NIH Molecular Libraries Screening Centers Network [MLSCN] NIH Chemical Genomics Center [NCGC] MLSCN Grant: 1X01MH079867-01 Assay Provider: Marshall W. Nirenberg, U.S. National Heart, Lung and Blood Institute CRE beta-lactamase Assay Overview Memories persist for different lengths of time, from seconds or minutes to a lifetime. There are two kinds of memory: short-term memory (STM) and long-term memory (LTM). STM lasts for minutes to hours, which maybe mediated by modifications of molecules involved in synaptic functions. LTM lasts for days or longer, and may be due to the formation of new synapses or restructuring of existing synapses. LTM, but not STM, requires gene transcription and synthesis of proteins. CREB (cyclic-AMP Responsive Element Binding Protein) is one of the candidates plays an important role for enhancement of some types of LTM. CREB, a family of transcription factors, regulates the transcription of genes containing cAMP Responsive Elements (CRE). CRE is a nucleotide sequence often found in the promoter regions of genes that are binding sites for CREB. Using a beta-lactamase reporter-gene under control of cAMP responsive element, a cell-based assay [CellSensor(TM) CRE-bla CHO developed by Invitrogen Corp.] was used to measure forskolin-induced signaling. The selected compounds were measured for their ability to modulate positively the action of EC10 NKH 477, a water soluble forskolin, on reporter gene activity. Compounds were screened in a titration series in 1536-well format. Positive modulators were identified based on the AC50 values derived from the screening data.
NCGC Assay Protocol Summary 2000 cells/5uL in Opti-MEM medium containing 0.5% dialyzed FBS, 0.1 mM NEAA, 1 mM sodium pyruvate and 10 mM HEPES was dispensed into 1536-well plates and cells were cultured at 37 degrees Celsius overnight. Next day 23 nL of compounds or DMSO were delivered to each well using a pin tool, and 1uL of EC10 level of NKH 477, or EC100 level of IBMX, a PDE inhibitor, in the present of NKH 477, or assay medium was added. And then the plates were incubated at 37 degrees Celsius for 3 hours. 1 uL of CCF4-dye mixture was added to each well. After incubated at room temperature for 2 hours the plates were measured on an EnVision plate reader at Excitation 405nm, Emission1=460nm and Emission 2=530nm. The %Activity was determined from the ratio of 460nm/530nm. Keywords: NIH Roadmap, MLSCN, MLSMR, qHTS, NCGC, CRE, beta-lactamase reporter-gene assay.

Row | SMILES | Potency | activation
1 | COc1cc2c(c(OC)c1OC)-c1ccc(OC)c(=O)cc1[C@@H](NC(C)=O)CC2 | 5.01 µM (active) | –
2 | Cn1c(C(=O)N2CCC3(CC2)OCCO3)cc2c(=O)n(C)c3ccccc3c21 | 25.1 µM (active) | –
3 | Cn1c(O)c(C=NCCOc2ccc(Cl)cc2)c(=O)n(C)c1=O | 15.8 µM (active) | –
4 | CC(C)C(=O)N1CCN(CCN=Cc2c(O)n(C)c(=O)n(C)c2=O)CC1 | – | -11.5%
